Measured values taken from PubChem BioAssay.
Several values for one entry are separate records, joined by “and”; a condition that tells them apart may be missing. Equal entries are not always repeated. Activity calls are given as the source filed them. Rule as the data show it, unless noted: active = parasite load remaining mostly below about 12% (no sharp cut-off); inactive = mostly above about 10%.

Key:
[1] = hESC survival regulators, cell-based (AID 493140; call rule not given here;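 also: cells exposed to compounds for four days before counting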); details: human embryonic stem cell survival screen; stronger effect = higher value
[2] = liver-stage malaria parasite growth inhibition, primary screen, cell-based, HepG2, luciferase luminescence, HepG2 viability (AID 624349);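 also: 100% = mean of DMSO negative control wells on the same plate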; details: P. berghei liver stage in HepG2, luciferase luminescence, concentration not given here; parasite load remaining: stronger effect = lower value; viability: measured here: HepG2 viability without parasites
[3] = stimulators of nuclear beta-catenin in C2C12, primary screen, imaging, WNT3A-conditioned medium, mouse C2C12, NPC library (AID 1117326; in the data active = nuclear beta-catenin stimulation mostly above about 4.2%, no sharp cut-off; inactive = mostly below about 10%); details: stronger effect = higher value
[4] = stimulators of insulin release from INS-1E, primary screen, cell-based, 5 mM glucose, NPC library (AID 1117329;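 active = compound raises insulin release from rat beta cells at 5 mM glucose, no numeric limit stated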); details: rat INS-1E insulin secretion, at 10 µM, stronger effect = higher value
[5] = growth inhibition of GSK3B-pretreated HCT116 cells – cell-based, CellTiter-Glo, 0.2 to 20 µM (AID 1117336;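 active = compounds lowering colon cancer cell viability after pretreatment blocking the GSK3B kinase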); details: HCT116 viability after GSK3B inhibitor, at 20 µM, stronger effect = higher value
[6] = inhibition of endothelial tube formation, primary screen, imaging, VEGF stimulated, CD31 staining, tube area, NPC library (AID 1117340;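 active = compound that reduces growth-factor-driven endothelial tube area in a mixed cell culture, no cutoff stated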); details: VEGF-stimulated ADSC/ECFC co-culture, at 10 µM, stronger effect = higher value
[7] = glucagon-like peptide 1 release enhancers, primary assay, NCI-H716 cell line, NPC library (AID 1117341;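 active = compound raises GLP1 secretion from the human gut endocrine cells, with no numeric limit stated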); details: NCI-H716 cells, at 10 µM, stronger effect = higher value
[8] = HCT116 colon cancer cell growth inhibition, primary screen, CellTiter-Glo luminescence, NPC library (AID 1117342;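 active = compounds that lower survival of HCT116 colon cancer cells in the luminescence readout, no numeric limit stated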); details: at 20 µM (top of the series)
[9] = CellTiter-Glo luminescent readout of SW480 viability loss, NPC library primary (AID 1117343;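 active = compounds that lower viability of the colon cancer cells in the luminescence readout, with no numeric limit stated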); details: CellTiter-Glo luminescence; at 20 µM (top of the series) unless noted
[10] = decreased DLD-1 cellular survival, CellTiter-Glo luminescent readout, NPC compound collection, primary HTS (AID 1117346;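 active = compounds that lower survival of DLD-1 colon cancer cells in the luminescence readout, no cutoff given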); details: DLD-1 viability, CellTiter-Glo luminescence; at 20 µM (top of the series)
[11] = differential killing of epithelial or mesenchymal cells, primary screen, imaging, PC-3E GFP, TEM4-18 mCherry, co-culture (AID 1345086;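 active = compounds killing one labelled cell type while sparing the other, by normalised counts and ratio limits, not self-fluorescent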;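 as to all read-outs here: cells exposed to compound for 72 h before imaging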;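 as to red/green cell ratio (normalised): normalised mesenchymal count divided by normalised epithelial count so high means epithelial killing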); details: imaging cell counts, at 1 µM; for red/green cell ratio (normalised): actives lie on both sides, counts scaled to control wells, 1 = unselective
[12] = survival rescue of mitochondrial mutant cells in low glucose, primary screen, MELAS cybrids, Rieske KO mouse fibroblasts, CellTiter-Glo (AID 1508586;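 active = mean z-score across replicates of 1.96 or higher in either the MELAS or the Rieske mutant cell line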;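 also: z relative to plate mean and SD of compound and empty wells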)
[13] = biological target: NAD(+) hydrolase SARM1 (Homo sapiens) (UniProt Q6SZW1); experiment: SARM1 TIR NADase inhibitors, cell lysate, NAD-Glo luminescence (AID 1508614;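 active = compound whose remaining NAD level is above about 45 nM, limit read from the data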;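 also: higher remaining NAD means stronger inhibition of SARM1 NADase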); details: SAM-TIR HEK293T lysate NADase, at 1 µM, stronger effect = higher value
[14] = LFS_MB_P medulloblastoma growth inhibition, cell-based, chromothripsis tumors, cisplatin or BGB combos (AID 1671449; in the data active = inhibition above about 80%;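 also: cells exposed for 96 hours; 0% = vehicle DMSO and 100% = killing by high DMSO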); details: LFS_MB_P medulloblastoma cells
[15] = HDN33 neuroblastoma growth inhibition, cell-based, chromothripsis tumors, cisplatin or BGB combos (AID 1671450; in the data active = inhibition above about 80%;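 also: cells exposed to compound for four days; 0% = vehicle DMSO and 100% = cell killing by high DMSO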); details: HDN33 neuroblastoma cells, stronger effect = higher value
[16] = ICB984 medulloblastoma cell growth inhibition, synergistic combos for chromothripsis tumors, cisplatin or BGB combos (AID 1671451; call rule not given here;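 also: cells exposed for 96 hours before readout; 0% = vehicle DMSO and 100% = killing by high DMSO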); details: ICB984 medulloblastoma cells, drug combinations, stronger effect = higher value
[17] = HTB85 osteosarcoma cell growth inhibition, synergistic combos for chromothripsis tumors, BGB or cisplatin IC20 combos (AID 1671453; in the data active = inhibition above about 80%;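 also: cells exposed for 96 hours before readout; 0% = vehicle DMSO and 100% = high DMSO killing control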); details: HTB85 osteosarcoma cells, drug combinations, stronger effect = higher value
[18] = MDA-MB-436 breast carcinoma cell growth inhibition, synergistic combos for chromothripsis tumors, BGB or cisplatin combos (AID 1671458; call rule not given here;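 also: cells exposed for 96 hours; 0% = vehicle DMSO and 100% = killing by high DMSO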); details: MDA-MB-436 breast carcinoma growth inhibition, drug combinations, stronger effect = higher value
[19] = sensitizers of A549 cells to miR-34 induction, primary screen, imaging, A549 dox-inducible miR-34, nuclei and caspase counts (AID 1347080;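 active = compounds whose cell count with miR-34 switched on is under 0.7 times the count with it off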); details: A549 miR-34 inducible, Hoechst nuclei count, 48 h
[20] = measured here: epithelial PC-3E GFP cell survival
[21] = measured here: mesenchymal TEM4-18 mCherry cell survival
[22] = MELAS cybrid survival, CellTiter-Glo 48 h, stronger effect = higher value
[23] = Rieske KO mouse fibroblast survival, CellTiter-Glo 72 h
[24] = stronger effect = lower value, cell number ratio, induced over uninduced
[25] = measured here: relative caspase fold change +Dox/-Dox
[26] = measured here: total cells with miR-34 induction, stronger effect = lower value
[27] = measured here: total cells without miR-34 induction

Chain of NAD(+) hydrolase SARM1 (Homo sapiens) (Q6SZW1 whole entry, looked up): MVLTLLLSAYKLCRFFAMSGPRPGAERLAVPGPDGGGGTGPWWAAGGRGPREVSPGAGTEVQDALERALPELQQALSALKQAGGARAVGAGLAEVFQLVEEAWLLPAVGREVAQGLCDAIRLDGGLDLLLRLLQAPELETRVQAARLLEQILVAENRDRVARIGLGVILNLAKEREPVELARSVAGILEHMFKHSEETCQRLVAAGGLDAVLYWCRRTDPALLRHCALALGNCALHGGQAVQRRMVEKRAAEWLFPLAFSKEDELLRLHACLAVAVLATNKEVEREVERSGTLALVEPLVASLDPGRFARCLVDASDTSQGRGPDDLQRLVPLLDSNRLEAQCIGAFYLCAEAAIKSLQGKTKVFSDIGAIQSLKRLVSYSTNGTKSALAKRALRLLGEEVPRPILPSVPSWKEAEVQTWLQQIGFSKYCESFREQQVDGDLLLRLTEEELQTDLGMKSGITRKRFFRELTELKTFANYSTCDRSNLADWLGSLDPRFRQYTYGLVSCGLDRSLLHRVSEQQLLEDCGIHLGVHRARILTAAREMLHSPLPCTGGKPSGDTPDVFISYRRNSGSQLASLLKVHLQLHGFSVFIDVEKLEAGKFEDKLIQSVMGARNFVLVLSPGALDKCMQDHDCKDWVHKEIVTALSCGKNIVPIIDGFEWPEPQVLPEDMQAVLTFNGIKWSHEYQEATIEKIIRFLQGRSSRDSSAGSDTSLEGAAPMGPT

N=C(N=C(N)N)N1CCOCC1
survival [1]: 19.5 (inactive) | parasite load remaining [2]: 19.9% (inactive) and 108% (inactive) and 72.1% (inactive) | viability [2]: 51% and 98% and 255% | nuclear beta-catenin stimulation ([3]; at 10 µM): 1.2% (inactive) | nuclear beta-catenin stimulation ([3]; stimulation, at 2 µM): 1.4% | insulin secretion stimulation [4]: -2.5% (inactive) | viability decrease [5]: -5.75% (inactive) | tube area decrease [6]: 4.5% (inactive) | GLP1 secretion stimulation [7]: 1.9% (inactive) | inhibition of viability [8]: 14.6% (inactive) | viability decrease (inhibition) [9]: 34.4% (inactive) | viability decrease (inhibition) [10]: 4.15% (inactive) | red/green cell ratio (normalised) [11]: 0.95 (inactive) | normalised cell number [11, 20]: 0.9 | normalised cell number [11, 21]: 0.86 | z-score [12, 22]: -0.354 (inactive) and -0.415 (inactive) and 0.363 (inactive) | z-score [12, 23]: 0.794 and 0.165 and 0.626 | remaining NAD [13]: 10 nM (inactive) | inhibition ([14]; at 0.5 µM, stronger effect = higher value): 0.66% (inactive) | inhibition ([14]; measured here: combination with BGB IC20, at 0.005 µM): 31.7% | inhibition ([14]; measured here: combination with BGB IC40, at 0.005 µM): -13.4% | inhibition ([14]; measured here: combination with BGB IC40, at 0.05 µM): -9.47% | inhibition ([14]; measured here: combination with cisplatin, at 0.5 µM, stronger effect = higher value): 66.2% | inhibition ([14]; measured here: combination with cisplatin, at 5 µM, stronger effect = higher value): -1.14% | inhibition ([15]; BGB combo, at 5 µM): 12.3% | inhibition ([15]; at 0.5 µM): -2.43% (inactive) | inhibition ([15]; cisplatin combo, at 5 µM): 9.3% | inhibition ([15]; measured here: with BGB IC20 combination, at 0.5 µM): -2.61% | inhibition ([15]; measured here: with cisplatin IC20 combination, at 0.5 µM): -1.22% | inhibition ([15]; single agent, at 5 µM): 6.99% | inhibition ([16]; BGB IC20 combo, at 0.005 µM): 3.73% | inhibition ([16]; BGB IC40 combo, at 0.005 µM): -7.45% | inhibition ([16]; BGB IC40 combo, at 0.05 µM): -3.82% | inhibition ([16]; at 0.5 µM): -14.1% (inactive) | inhibition ([16]; cisplatin combo, at 0.05 µM): -6.72% | inhibition ([16]; cisplatin combo, at 0.5 µM): -17.9% | inhibition ([16]; cisplatin combo, at 5 µM): -29% | inhibition ([16]; measured here: 5 uM single agent, at 5 µM): -1.94% | inhibition ([17]; at 0.5 µM): -5.39% (inactive) | inhibition ([17]; measured here: with BGB IC20, at 0.5 µM): 1.31% | inhibition ([17]; measured here: with BGB IC20, at 5 µM): -31% | inhibition ([17]; measured here: with cisplatin IC20, at 0.5 µM): -27.9% | inhibition ([17]; measured here: with cisplatin IC20, at 5 µM): -17.8% | inhibition ([17]; single agent, at 5 µM): -7.35% | inhibition ([18]; at 0.5 µM): -3.31% (inactive) | inhibition ([18]; measured here: BGB combination, at 0.5 µM): -4.36% | inhibition ([18]; measured here: BGB combination, at 5 µM): -6.45% | inhibition ([18]; measured here: cisplatin combination, at 0.5 µM): -3.15% | inhibition ([18]; measured here: cisplatin combination, at 5 µM): -8.98%

CC[N+](CC)(CC(=O)Nc1c(C)cccc1C)Cc1ccccc1
parasite load remaining [2]: 117% (inactive) and 51.1% (inactive) | viability [2]: 146% and 98% | nuclear beta-catenin stimulation ([3]; at 10 µM): -0.3% (inactive) | nuclear beta-catenin stimulation ([3]; stimulation, at 2 µM): 6.8% | insulin secretion stimulation [4]: -0.4% (inactive) | viability decrease [5]: -6.6% (inactive) | tube area decrease [6]: -5.6% (inactive) | GLP1 secretion stimulation [7]: 1.3% (inactive) | inhibition of viability [8]: -21.2% (inactive) | viability decrease (inhibition) [9]: 14.9% (inactive) | viability decrease (inhibition) [10]: -2.15% (inactive) | red/green cell ratio (normalised) [11]: 1.59 (inactive) | normalised cell number [11, 20]: 1.01 | normalised cell number [11, 21]: 1.61 | fold change [19, 24]: 0.914 (inactive) and 0.932 (inactive) | fold change [19, 25]: 0.77 and 5.58 | cell count [19, 26]: 8020 and 13200 | cell count [19, 27]: 8770 and 14200 | z-score [12, 22]: -0.589 (inactive) | z-score [12, 23]: -0.906 | remaining NAD [13]: 10 nM (inactive)

O=C(Oc1ccccc1C(=O)O)c1ccccc1O
parasite load remaining [2]: 63.4% (inactive) | viability [2]: 139% | nuclear beta-catenin stimulation ([3]; at 10 µM): 0.1% (inactive) | nuclear beta-catenin stimulation ([3]; stimulation, at 2 µM): 0.1% | insulin secretion stimulation [4]: -0.5% (inactive) | viability decrease [5]: 13.4% (inactive) | tube area decrease [6]: 3.9% (inactive) | GLP1 secretion stimulation [7]: -0.4% (inactive) | inhibition of viability [8]: 0.8% (inactive) | viability decrease (inhibition) [9]: 16.6% (inactive) | viability decrease (inhibition) [10]: 24.3% (inactive) | red/green cell ratio (normalised) [11]: 1.15 (inactive) | normalised cell number [11, 20]: 1.17 | normalised cell number [11, 21]: 1.35 | fold change [19, 24]: 0.931 (inactive) and 0.896 (inactive) | fold change [19, 25]: 1.03 and 3.07 | cell count [19, 26]: 8500 and 11000 | cell count [19, 27]: 9120 and 12300 | z-score [12, 22]: -0.0904 (inactive) | z-score [12, 23]: -0.293 | remaining NAD [13]: 10 nM (inactive)
